The nature of test [1]: NCI Yeast Anticancer Drug Screen. Data for the rad50 strain (AID 155).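 Note: 0% = growth of vehicle-only cultures of the same strain.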 Conditions: S. cerevisiae rad50 strain growth inhibition, hits give high values. The method, boiled down:
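Relative growth inhibition (compound vs vehicle) was measured in yeast with a defined repair-gene alteration.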

Test [2] is described as follows: NCI Yeast Anticancer Drug Screen. Data for the mec2-1 strain (AID 157). Conditions: S. cerevisiae mec2-1 strain, hits give high values. The method, boiled down: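 mec2-1 yeast strain, carrying an alteration in DNA damage repair or cell cycle control, was exposed to compounds; growth inhibition was measured relative to vehicle-treated controls.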
The nature of test [3]: NCI Yeast Anticancer Drug Screen. Data for the sgs1 mgt1 strain (AID 161).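 Note: 0% = growth of cultures given vehicle only.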 Conditions: S. cerevisiae sgs1 mgt1 strain, hits give high values. The method, boiled down:
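Compounds are added to genetically altered yeast, and growth is compared with cultures given vehicle alone to give percent inhibition.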

A short description of test [4]: NCI Yeast Anticancer Drug Screen. Data for the cln2 rad14 strain (AID 165).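 Note: 0% = growth equal to vehicle treated cultures.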 Conditions: S. cerevisiae cln2 rad14 strain, hits give high values. The method, boiled down:
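Yeast carrying cln2 and rad14 alterations (cell cycle control and DNA damage repair) were exposed to compounds. Growth inhibition was measured against vehicle-treated controls.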

A short description of test [5]: NCI Yeast Anticancer Drug Screen. Data for the bub3 strain (AID 167). Conditions: S. cerevisiae bub3 mutant strain, hits give high values. The method, boiled down:
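Screening used yeast with an engineered genetic alteration affecting cell cycle control. Compound-exposed cultures were compared with vehicle cultures, and reduced growth was taken as inhibition.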

Test [6] in a line: NCI Yeast Anticancer Drug Screen. Data for the mlh1 rad18 strain (AID 175). The conditions noted are these: S. cerevisiae mlh1 rad18 strain growth inhibition, hits give high values. The method, boiled down: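 Growth inhibition of the yeast strain was measured after compound exposure and expressed relative to vehicle-treated controls. The strain carries defined defects in DNA damage repair.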

Where [7] appears, read: at 5.0 µM (retest, dose inferred, filed as 0.5).
Setting [8] is: at 50.0 µM (retest, dose inferred, filed as 5.0).

Compounds without any hit were thinned out: in the full panel of roughly 79,000, 15% have a hit. A number with no mark means an inactive call. The source made the active and inactive calls. Cut-off read from the data, not from the text of the source: active = growth inhibition above about 70%; inactive = the rest.

Take `COc1cc(C(=O)[O][Sn]([c]2ccccc2)([c]2ccccc2)[c]2ccccc2)cc(OC)c1OC`: the growth inhibition in test [1] (setting [7]) is 100% (active); in test [1] (setting [8]), 99% (active); in test [1] (at 50.0 µM) it was 98.6% (active); in test [2] (setting [7]), 100% (active); in test [2] (setting [8]), 100% (active); in test [2] (at 50.0 µM), 99.2% (active). Further, the growth inhibition in test [3] (setting [7]) was 99% (active); in test [3] (setting [8]), 99% (active); in test [3] (at 50.0 µM) it was 98.5% (active); in test [4] (setting [7]), 99% (active); in test [4] (setting [8]), 99% (active); in test [4] (at 50.0 µM), 89.2% (active). For the same molecule, the growth inhibition was 99% (active) in test [5] (setting [7]); 99% (active) in test [5] (setting [8]); 97% (active) in test [5] (at 50.0 µM); 99% (active) in test [6] (setting [7]); 99% (active) in test [6] (setting [8]); 98.3% (active) in test [6] (at 50.0 µM).

Regarding `[O-]/[N+]1=[N+](\[O-])c2ccccc2CCc2ccccc21`, the growth inhibition was -1% in test [1] (setting [7]); -4% in test [1] (setting [8]); 3.8% in test [1] (at 50.0 µM); -1% in test [2] (setting [7]); 1% in test [2] (setting [8]); -4.65% in test [2] (at 50.0 µM). Besides, the growth inhibition in test [3] (setting [7]) was 4%; in test [3] (setting [8]), 1%; in test [3] (at 50.0 µM) it was 40.1%; in test [4] (setting [7]), -1%; in test [4] (setting [8]) it was -4%; in test [4] (at 50.0 µM) it was 1%. For the same molecule, the growth inhibition in test [5] (setting [7]) was -1%; in test [5] (setting [8]), 0%; in test [5] (at 50.0 µM) it was 15.4%; in test [6] (setting [7]), -3%; in test [6] (setting [8]), 3%; in test [6] (at 50.0 µM), 1.6%.

Regarding `O=C(N/N=C/c1ccc2c(c1)OCO2)c1ccc([N+](=O)[O-])cc1`, the growth inhibition is 3% in test [1] (setting [7]); 2% in test [1] (setting [8]); 5.35% in test [1] (at 50.0 µM); -14% in test [2] (setting [7]); -15% in test [2] (setting [8]); 14.5% in test [2] (at 50.0 µM). Further, the growth inhibition in test [3] (setting [7]) is 8%; in test [3] (setting [8]) it was 7%; in test [3] (at 50.0 µM), 14.8%; in test [4] (setting [7]) it was 4%; in test [4] (setting [8]) it was 5%; in test [4] (at 50.0 µM), 30.7%. The growth inhibition was 0% in test [5] (setting [7]); 16% in test [5] (setting [8]); 0.25% in test [5] (at 50.0 µM); 3% in test [6] (setting [7]); 13% in test [6] (setting [8]); 57% in test [6] (at 50.0 µM).

For `CC(C)C1=CC(=O)C(C)(C2C(O)CC3(C)C4CC=C5C(CCC(O)C5(C)C)C4(C)C(=O)CC23C)O1` (stereo unspecified), the growth inhibition in test [1] (setting [7]) is 65%; in test [1] (setting [8]), 80% (active); in test [1] (at 50.0 µM), 73.2% (active); in test [2] (setting [7]) it was 78% (active); in test [2] (setting [8]), 87% (active); in test [2] (at 50.0 µM) it was 74.5% (active). For the same molecule, the growth inhibition was 64% in test [3] (setting [7]); 74% (active) in test [3] (setting [8]); 68.8% in test [3] (at 50.0 µM); 54% in test [4] (setting [7]); 83% (active) in test [4] (setting [8]); 75% (active) in test [4] (at 50.0 µM). In addition, the growth inhibition in test [5] (setting [7]) is 78% (active); in test [5] (setting [8]), 86% (active); in test [5] (at 50.0 µM) it was 62.2%; in test [6] (setting [7]), 85% (active); in test [6] (setting [8]), 89% (active); in test [6] (at 50.0 µM), 69.4%.

Consider `Cc1ccc2c(c1)C(O)(c1ccccc1)C(c1ccccc1)C(c1ccccc1)O2` (stereo unspecified), for which the growth inhibition in test [1] (setting [7]) was 78% (active); in test [1] (setting [8]) it was 83% (active); in test [1] (at 50.0 µM), 93.9% (active); in test [2] (setting [7]) it was 56%; in test [2] (setting [8]) it was 92% (active); in test [2] (at 50.0 µM) it was 94.3% (active). Besides, the growth inhibition in test [3] (setting [7]) was 69%; in test [3] (setting [8]), 87% (active); in test [3] (at 50.0 µM) it was 93.7% (active); in test [4] (setting [7]), 59%; in test [4] (setting [8]), 62%; in test [4] (at 50.0 µM) it was 90.4% (active). Further, the growth inhibition in test [5] (setting [7]) was 87% (active); in test [5] (setting [8]), 91% (active); in test [5] (at 50.0 µM), 89.5% (active); in test [6] (setting [7]), 66%; in test [6] (setting [8]) it was 88% (active); in test [6] (at 50.0 µM), 93.6% (active).

For the molecule `CSc1cc(N)nc(N)n1`, the growth inhibition is 3% in test [1] (setting [7]); -4% in test [1] (setting [8]); 73% (active) in test [1] (at 50.0 µM); 3% in test [2] (setting [7]); 2% in test [2] (setting [8]); 79.3% (active) in test [2] (at 50.0 µM). Moreover, the growth inhibition in test [3] (setting [7]) is 4%; in test [3] (setting [8]), 14%; in test [3] (at 50.0 µM), 80.3% (active); in test [4] (setting [7]) it was 1%; in test [4] (setting [8]), 3%; in test [4] (at 50.0 µM), 83.2% (active). Besides, the growth inhibition was 1% in test [5] (setting [7]); -3% in test [5] (setting [8]); 38.9% in test [5] (at 50.0 µM); 2% in test [6] (setting [7]); -6% in test [6] (setting [8]); 93.4% (active) in test [6] (at 50.0 µM).

With `CC(CCC(=O)O)[C@H]1CCC2[C@H]3C(CC[C@@]21C)[C@@]1(C)CCC(O)C[C@H]1C[C@@H]3O` (stereo partly specified), the growth inhibition was -11% in test [1] (setting [7]); 46% in test [1] (setting [8]); 75.1% (active) in test [1] (at 50.0 µM); -13% in test [2] (setting [7]); 56% in test [2] (setting [8]); 73.2% (active) in test [2] (at 50.0 µM). For the same molecule, the growth inhibition was -10% in test [3] (setting [7]); 60% in test [3] (setting [8]); 79.3% (active) in test [3] (at 50.0 µM); 2% in test [4] (setting [7]); 73% (active) in test [4] (setting [8]); 73% (active) in test [4] (at 50.0 µM). Further, the growth inhibition was -13% in test [5] (setting [7]); 86% (active) in test [5] (setting [8]); 56.1% in test [5] (at 50.0 µM); -26% in test [6] (setting [7]); 76% (active) in test [6] (setting [8]); 71.6% (active) in test [6] (at 50.0 µM).

The record behind these values is PubChem BioAssay (NCI).
